Experimental data from the supplement of paper PMC10849652.
The full data set covers some 7,900 targets. This sample favours those with a hit. About 0.6% of all pairs of compound and target were hits.

Compound: CN(C)CC(=O)Nc1ccc2[nH]c(=O)c3ccccc3c2c1
Assay: log2 fold change, soluble protein after heating vs DMSO (PISA); higher = thermal stabilisation; K562 cells, 10 uM, 30 min; active = over 0.2 and 3.5 SD of the protein, either way, in both replicates (recomputed)
Procedure, shortened: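 K562 cells (2×10^6 cells/mL) were treated with 10 μM compound for 30 min, and aliquots were heated for 3 min over 48°C-58°C. Pooled aliquots were extracted in PBS with 0.5% NP-40 at 4°C, and the supernatant after 21,000xg for 90 min was measured by TMTpro 16plex LC-MS/MS with channel sums equalised. Reported thermal stability, relative to control samples and from duplicates, is a log2 fold change.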

UniProt Q53EL6, sequence (Q53EL6 whole entry, looked up): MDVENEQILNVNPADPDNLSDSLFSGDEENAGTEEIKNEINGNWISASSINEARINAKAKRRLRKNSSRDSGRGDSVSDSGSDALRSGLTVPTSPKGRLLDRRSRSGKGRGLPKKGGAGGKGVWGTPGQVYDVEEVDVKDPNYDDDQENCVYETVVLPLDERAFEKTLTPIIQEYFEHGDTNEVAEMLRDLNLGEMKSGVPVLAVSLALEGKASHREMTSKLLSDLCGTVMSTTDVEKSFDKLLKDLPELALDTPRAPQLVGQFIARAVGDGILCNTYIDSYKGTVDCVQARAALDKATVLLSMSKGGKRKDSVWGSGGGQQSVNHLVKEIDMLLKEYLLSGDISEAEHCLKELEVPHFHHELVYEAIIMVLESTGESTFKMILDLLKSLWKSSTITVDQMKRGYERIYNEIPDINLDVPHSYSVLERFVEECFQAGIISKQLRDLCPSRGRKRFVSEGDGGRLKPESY
UniProt Q16537, sequence (Q16537 whole entry, looked up): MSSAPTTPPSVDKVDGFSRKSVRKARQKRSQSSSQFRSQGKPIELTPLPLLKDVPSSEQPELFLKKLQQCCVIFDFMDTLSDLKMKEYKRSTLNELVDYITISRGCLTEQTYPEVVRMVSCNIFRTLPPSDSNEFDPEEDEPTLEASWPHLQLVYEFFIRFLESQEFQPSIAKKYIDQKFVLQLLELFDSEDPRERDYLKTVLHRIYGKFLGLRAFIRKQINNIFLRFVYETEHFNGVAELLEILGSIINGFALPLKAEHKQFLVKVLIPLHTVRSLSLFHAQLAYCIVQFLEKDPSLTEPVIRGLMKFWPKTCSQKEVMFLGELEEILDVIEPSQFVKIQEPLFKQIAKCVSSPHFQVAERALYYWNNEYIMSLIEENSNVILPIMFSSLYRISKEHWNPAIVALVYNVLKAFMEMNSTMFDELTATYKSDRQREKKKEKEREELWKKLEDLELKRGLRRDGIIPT
UniProt Q96A00, sequence (Q96A00 whole entry, looked up): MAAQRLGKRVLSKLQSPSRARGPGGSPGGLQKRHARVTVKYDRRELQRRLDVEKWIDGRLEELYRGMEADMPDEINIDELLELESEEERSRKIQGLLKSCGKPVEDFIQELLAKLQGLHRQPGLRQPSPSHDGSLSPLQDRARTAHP
UniProt O00232, sequence (O00232 whole entry, looked up): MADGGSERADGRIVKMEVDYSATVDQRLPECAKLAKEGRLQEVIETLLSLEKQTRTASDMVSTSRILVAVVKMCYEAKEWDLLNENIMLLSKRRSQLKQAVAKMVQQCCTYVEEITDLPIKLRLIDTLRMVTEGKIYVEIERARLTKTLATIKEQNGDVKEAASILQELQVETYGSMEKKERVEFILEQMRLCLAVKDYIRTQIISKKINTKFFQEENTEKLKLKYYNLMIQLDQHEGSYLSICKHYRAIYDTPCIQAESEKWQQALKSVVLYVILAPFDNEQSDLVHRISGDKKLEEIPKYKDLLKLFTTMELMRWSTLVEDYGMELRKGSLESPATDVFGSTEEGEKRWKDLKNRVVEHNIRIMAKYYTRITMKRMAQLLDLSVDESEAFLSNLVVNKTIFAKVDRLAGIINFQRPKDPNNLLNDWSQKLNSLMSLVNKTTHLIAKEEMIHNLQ
UniProt P14618, sequence (P14618 whole entry, looked up): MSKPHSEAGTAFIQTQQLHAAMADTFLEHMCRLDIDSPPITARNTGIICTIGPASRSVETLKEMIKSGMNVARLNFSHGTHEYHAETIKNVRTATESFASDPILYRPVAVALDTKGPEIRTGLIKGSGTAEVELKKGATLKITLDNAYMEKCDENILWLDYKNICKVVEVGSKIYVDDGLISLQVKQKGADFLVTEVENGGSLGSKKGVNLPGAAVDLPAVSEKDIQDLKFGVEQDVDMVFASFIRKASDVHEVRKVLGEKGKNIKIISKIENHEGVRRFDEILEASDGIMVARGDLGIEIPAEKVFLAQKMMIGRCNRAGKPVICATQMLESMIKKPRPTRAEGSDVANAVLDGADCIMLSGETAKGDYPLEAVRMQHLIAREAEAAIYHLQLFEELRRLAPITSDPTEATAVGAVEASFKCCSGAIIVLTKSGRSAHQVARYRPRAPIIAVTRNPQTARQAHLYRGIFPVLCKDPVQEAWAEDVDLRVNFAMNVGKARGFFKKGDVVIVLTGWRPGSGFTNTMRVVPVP
UniProt Q9Y478, sequence (Q9Y478 whole entry, looked up): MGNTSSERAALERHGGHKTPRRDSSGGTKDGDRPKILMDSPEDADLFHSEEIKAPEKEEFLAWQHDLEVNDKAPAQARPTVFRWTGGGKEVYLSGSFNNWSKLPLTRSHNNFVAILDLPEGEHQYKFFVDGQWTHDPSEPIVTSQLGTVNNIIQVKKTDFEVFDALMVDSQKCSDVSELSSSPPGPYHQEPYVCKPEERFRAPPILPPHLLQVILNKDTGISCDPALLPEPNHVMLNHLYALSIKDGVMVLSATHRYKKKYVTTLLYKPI
UniProt Q10713, sequence (Q10713 whole entry, looked up): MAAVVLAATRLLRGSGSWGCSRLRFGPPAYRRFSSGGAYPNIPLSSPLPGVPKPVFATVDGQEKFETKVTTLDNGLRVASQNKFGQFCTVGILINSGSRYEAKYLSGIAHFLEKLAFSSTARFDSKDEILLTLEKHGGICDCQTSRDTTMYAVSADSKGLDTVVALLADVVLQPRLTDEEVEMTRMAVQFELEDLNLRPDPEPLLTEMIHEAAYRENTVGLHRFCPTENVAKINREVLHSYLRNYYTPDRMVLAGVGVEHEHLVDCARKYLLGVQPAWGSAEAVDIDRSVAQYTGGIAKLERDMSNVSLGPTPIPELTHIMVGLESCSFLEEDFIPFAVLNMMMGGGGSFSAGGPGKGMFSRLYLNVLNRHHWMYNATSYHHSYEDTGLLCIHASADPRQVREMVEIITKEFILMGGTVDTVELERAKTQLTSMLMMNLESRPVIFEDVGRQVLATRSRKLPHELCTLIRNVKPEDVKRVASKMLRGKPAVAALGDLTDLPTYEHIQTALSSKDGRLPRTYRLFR
UniProt Q13356, sequence (Q13356 whole entry, looked up): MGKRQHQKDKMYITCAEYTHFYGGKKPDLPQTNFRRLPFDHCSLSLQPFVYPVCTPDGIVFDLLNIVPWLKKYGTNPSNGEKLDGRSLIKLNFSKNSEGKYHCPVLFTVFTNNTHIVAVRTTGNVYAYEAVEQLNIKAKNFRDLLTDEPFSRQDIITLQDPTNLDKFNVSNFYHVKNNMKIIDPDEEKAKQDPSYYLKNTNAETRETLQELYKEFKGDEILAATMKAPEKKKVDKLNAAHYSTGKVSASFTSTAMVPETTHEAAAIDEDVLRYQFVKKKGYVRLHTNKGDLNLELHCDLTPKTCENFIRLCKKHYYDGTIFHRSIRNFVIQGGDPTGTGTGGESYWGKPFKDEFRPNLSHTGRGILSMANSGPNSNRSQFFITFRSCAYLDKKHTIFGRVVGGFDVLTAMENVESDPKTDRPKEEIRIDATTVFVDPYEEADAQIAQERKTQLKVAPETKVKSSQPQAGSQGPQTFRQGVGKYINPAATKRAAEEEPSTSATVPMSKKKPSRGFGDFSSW
UniProt Q99541, sequence (Q99541 whole entry, looked up): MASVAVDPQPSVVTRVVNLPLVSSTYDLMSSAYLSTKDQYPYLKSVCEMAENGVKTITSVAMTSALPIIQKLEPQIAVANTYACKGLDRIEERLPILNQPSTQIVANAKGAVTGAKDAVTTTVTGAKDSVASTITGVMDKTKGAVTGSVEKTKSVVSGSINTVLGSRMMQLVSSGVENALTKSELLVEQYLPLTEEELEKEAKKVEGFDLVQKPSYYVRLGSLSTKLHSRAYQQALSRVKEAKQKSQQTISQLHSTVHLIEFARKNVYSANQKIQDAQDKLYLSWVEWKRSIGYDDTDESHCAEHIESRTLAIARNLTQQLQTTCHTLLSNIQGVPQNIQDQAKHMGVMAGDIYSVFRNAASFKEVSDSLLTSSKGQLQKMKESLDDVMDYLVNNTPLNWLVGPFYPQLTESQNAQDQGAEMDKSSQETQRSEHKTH
UniProt Q00577, sequence (Q00577 whole entry, looked up): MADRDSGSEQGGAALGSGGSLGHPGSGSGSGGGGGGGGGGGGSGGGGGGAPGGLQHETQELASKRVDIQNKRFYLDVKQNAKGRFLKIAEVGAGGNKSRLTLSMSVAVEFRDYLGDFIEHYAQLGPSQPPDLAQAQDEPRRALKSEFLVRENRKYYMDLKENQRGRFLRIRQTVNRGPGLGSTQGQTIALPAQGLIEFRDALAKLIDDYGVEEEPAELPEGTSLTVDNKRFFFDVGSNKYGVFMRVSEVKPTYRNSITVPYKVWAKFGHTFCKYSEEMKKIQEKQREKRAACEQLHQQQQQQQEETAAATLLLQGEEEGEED
UniProt Q93096, sequence (Q93096 whole entry, looked up): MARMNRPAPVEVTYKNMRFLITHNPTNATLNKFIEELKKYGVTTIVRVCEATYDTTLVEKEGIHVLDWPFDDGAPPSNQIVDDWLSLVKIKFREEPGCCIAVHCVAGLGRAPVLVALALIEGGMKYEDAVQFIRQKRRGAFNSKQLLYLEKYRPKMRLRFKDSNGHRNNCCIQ
UniProt Q969N2, sequence (Q969N2 whole entry, looked up): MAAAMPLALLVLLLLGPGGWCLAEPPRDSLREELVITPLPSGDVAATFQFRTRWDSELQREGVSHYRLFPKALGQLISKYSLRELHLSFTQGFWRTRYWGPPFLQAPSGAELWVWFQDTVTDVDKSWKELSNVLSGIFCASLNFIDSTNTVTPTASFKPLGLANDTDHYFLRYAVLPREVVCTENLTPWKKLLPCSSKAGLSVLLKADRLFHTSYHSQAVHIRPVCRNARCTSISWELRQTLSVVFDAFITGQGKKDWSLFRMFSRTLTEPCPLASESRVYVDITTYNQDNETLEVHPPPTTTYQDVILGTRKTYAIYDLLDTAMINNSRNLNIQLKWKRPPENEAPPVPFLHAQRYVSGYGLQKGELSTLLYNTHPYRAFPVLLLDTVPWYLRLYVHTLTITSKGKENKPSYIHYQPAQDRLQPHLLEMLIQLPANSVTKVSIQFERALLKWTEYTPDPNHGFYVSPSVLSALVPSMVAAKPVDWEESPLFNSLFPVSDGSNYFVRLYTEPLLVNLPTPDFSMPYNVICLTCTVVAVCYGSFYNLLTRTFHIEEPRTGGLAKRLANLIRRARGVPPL

log2 fold change, inactive:
POLR2M (UniProt P0CAP2) 0.004, PCID2 (UniProt Q5JVF3) -0.021, PMPCA (UniProt Q10713) 0.013, POLA1 (UniProt P09884) 0.032, PDE2A (UniProt O00408) 0.027, PDCD4 (UniProt Q53EL6) 0.065, PURA (UniProt Q00577) -0.095, PPP1R14A (UniProt Q96A00) -0.04, PMM2 (UniProt O15305) -0.049, PTRH2 (UniProt Q9Y3E5) 0.057, PPP2R5E (UniProt Q16537) 0.018, PFAS (UniProt O15067) 0.031, PPP2R5A (UniProt Q15172) 0.072, PHKG2 (UniProt P15735) -0.002, PKM (UniProt P14618) -0.015, PSMD12 (UniProt O00232) -0.007, PRKAR1B (UniProt P31321) -0.001, POLR2K (UniProt P53803) 0.05, PLCB3 (UniProt Q01970) 0.02, PLIN2 (UniProt Q99541) 0.013, POTEI (UniProt P0CG38) -0.006, PTP4A1 (UniProt Q93096) -0.044, PI4K2A (UniProt Q9BTU6) -0.014, POLR3K (UniProt Q9Y2Y1) -0.048, PEX16 isoform 2 (UniProt Q9Y5Y5) 0.013, PIGT (UniProt Q969N2) 0.013, PRKAA1 isoform 2 (UniProt Q13131) -0.007, PTRHD1 (UniProt Q6GMV3) -0.056, PPIL2 (UniProt Q13356) 0.08, PEX13 (UniProt Q92968) 0.019, PSMD2 (UniProt Q13200) -0.04, PPID (UniProt Q08752) 0.087, POLD1 (UniProt P28340) 0.027, PDCD2L (UniProt Q9BRP1) 0.038, PRKAB1 (UniProt Q9Y478) 0.022, PSMD7 (UniProt P51665) -0.019, PYGL (UniProt P06737) -0.001
